From PubChem
Most compounds without a hit are left out; they make up all but 3.3% or so of the library.
AmpC no deterg – blocks E. coli AmpC beta-lactamase in detergent-free assay; P00811; AmpC nitrocefin hydrolysis, absorbance 480 nm, 0.0001% Triton; Potency, µM (doses to about 57.1 µM), for inactives: top-dose activity change, negative = inhibition, usual class: inhibitors; 330,000 compounds, 0.52% hits; AID 485341;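 also: plate controls were no compound for no effect and no enzyme for full effect; nearly all actives have a fitted effect of over 20% in size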
Target sequence (P00811 whole entry, looked up): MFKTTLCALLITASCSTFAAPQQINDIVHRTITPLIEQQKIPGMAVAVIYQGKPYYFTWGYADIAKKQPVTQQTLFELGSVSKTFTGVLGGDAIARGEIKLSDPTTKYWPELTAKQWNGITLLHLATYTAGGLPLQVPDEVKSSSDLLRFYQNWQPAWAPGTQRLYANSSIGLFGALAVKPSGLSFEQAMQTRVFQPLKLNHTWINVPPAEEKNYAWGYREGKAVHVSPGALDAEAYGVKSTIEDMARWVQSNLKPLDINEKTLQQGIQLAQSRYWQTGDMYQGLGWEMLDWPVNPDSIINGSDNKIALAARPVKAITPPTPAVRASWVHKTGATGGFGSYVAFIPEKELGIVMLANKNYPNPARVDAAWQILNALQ
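20 mM phosphate pH 7.0 + 0.01% (detergent screen) or 0.0001% Triton X-100; 5.3 nM AmpC reagent; cpd preinc 15 min RT; nitrocefin (800 uM stock) to start; A480 q20 s × 4 min; Activity was normalised to no-enzyme and no-compound control wells.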
AmpC inh detg – blocks E. coli AmpC beta-lactamase in detergent assay; P00811; AmpC hydrolysis of nitrocefin, absorbance 480 nm, 0.01% Triton; Potency, µM (titrated, usually from 114 µM), inactives show top-dose activity change, negative = inhibition, actives largely listed as inhibitors; 370,000 compounds, 0.041% hits;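 also: 0% = no-compound wells and -100% = no-enzyme wells; nearly all actives have a fitted effect of over 25% in size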
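AmpC (5.3 nM in the dispensed reagent) in 20 mM phosphate pH 7.0 with 0.01% (detergent screen) or 0.0001% Triton X-100 was preincubated with compounds for 15 min at room temperature. Nitrocefin was then added from an 800 uM solution, and hydrolysis was followed at 480 nm.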
Sm TGR inh – blocks Schistosoma mansoni thioredoxin glutathione reductase; Q962Y6; purified TGR, DTNB reduction, TNB absorbance 405 nm; Potency, µM (titrated, usually from 114 µM), for the others: at the highest dose activity change, negative = inhibition, actives largely listed as inhibitors; 360,000 compounds, 3% hits; also: nearly all actives have a fitted effect of over 60% in size
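Kinetic colorimetric format: TGR-catalysed, NADPH-driven DTNB reduction monitored via TNB absorbance. Enzyme dispensed at 20 nM; compound exposure 15 min at room temperature before reaction start.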
The depositor's hits bear a star; ? = inconclusive; . = no result given; [ ] = remark or other dose. Calls follow the shape of the dose curve; as a rule, active = well fitted curve in the direction sought with a large enough effect; inconclusive = small, poorly fitted or top-dose-only effect, or another doubt; inactive = no such curve, though single readings can be large; an effect the other way counts as inactive or inconclusive. Unless noted, % is scaled to controls: 0 for no effect and ±100 for the full control effect; potency is read from the fitted curve at half-maximal effect.

SMILES | AmpC no deterg | AmpC inh detg | Sm TGR inh
CNC(=S)NNc1nncc2ccccc12 | -19% | -1% | -22%
O=C1CC(Cc2ccccc2)C(=O)N1c1ncccn1 (configuration not stated) | -12% | 5% | 50µM*
CCOc1ccc(NC(=O)N2CCC(NC(=O)C(Cc3ccccc3OC)NC(C)=O)CC2)cc1 (configuration not stated) | -4% | -9% | -10%
COc1ccc(C2CC(=O)C(C=NCCO)=C(O)C2)cc1 (configuration not stated) | 4% | -2% | 3%
CC1CN=C(NC(=O)c2cccc([N+](=O)[O-])c2)S1 (configuration not stated) | -20% | -6% | -31%
Cn1cccc1C(=O)NC1CCCCC1 | -4% | ? | 2%
Cc1cc(C)c(OCC(O)CN2CCN(C(=O)c3ccccc3)CC2)c(C)c1 (configuration not stated) | 157% | 0% | 5%
COc1ccccc1NS(=O)(=O)c1cccc(C(=O)N/N=C/c2c(CO)cnc(C)c2O)c1 | -14% | -1% | -19%
Cc1c(NS(=O)(=O)c2ccc(N3CCN(C)CC3)c([N+](=O)[O-])c2)c(=O)n(-c2ccccc2)n1C | 1% | 5% | 4%
CCOC(=O)Nc1sc(NS(=O)(=O)c2ccccc2)nc1C | -30% | -14% | 50µM*
Cc1ccc(-c2csc(NC(=O)c3cccc(N4C(=O)CCC4=O)c3)n2)o1 | 47% | -2% | 8.9µM*
Cc1ccc(/C=C/C(=O)Nc2ccc(N(C)C)cc2)o1 | -29% | -3% | -21%
O=C(CSc1ncnc2sc3c(c12)CCCCC3)NCc1ccco1 | -12% | 4% | 32µM*
O=C(COC(=O)C12CC3CC(CC(Br)(C3)C1)C2)Nc1c(F)cccc1F | -29% | . | .
CNC(=S)N(CCN(C)C)Cc1cc2cc3c(cc2[nH]c1=O)OCO3 | -29% | 5% | 53%
Cc1cc(/C=N/NC(N)=S)c(C)n1-c1ccc(Cl)c(Cl)c1 | ? | -2% | 5%
Cc1ccc(S(=O)(=O)CCC(=O)N(CCN2CCOCC2)c2nc3ccccc3s2)cc1 | 28% | 0% | 35µM*
CCOc1ccc(CCNC(=O)COC(=O)c2cc(OC)c(OC)cc2[N+](=O)[O-])cc1OCC | 63% | ? | 0%
CCC1CN(C(=O)C2CCN(S(=O)(=O)c3c(C)noc3/C=C/c3ccccc3F)CC2)c2cc(Cl)ccc2O1 (configuration not stated) | . | 9% | 1%
COC(=O)/C=C/c1ccccc1S(=O)(=O)N(Cc1ccccc1)Cc1ccco1 | -31% | 11% | 18µM*
Cc1nn2c(=O)cc(CSCC(=O)Nc3ccccc3Cl)nc2s1 | -8% | -4% | -6%
COc1ccccc1OCC(=O)Sc1ccc(C)cc1 | -20% | -13% | 7.1µM*
O=C(CCS(=O)(=O)c1ccccc1)Nc1nncs1 | -23% | 6% | 20µM*
Fc1ccccc1NC(=S)Nc1cccnc1 | -13% | -4% | 16µM*
O=C(Nc1ccccc1-c1ccccc1)C1CCCN(c2ncccn2)C1 (configuration not stated) | -20% | -8% | -26%
SMILES | AmpC no deterg | AmpC inh detg | Sm TGR inh
CCc1ccc2occ(CC(=O)Nc3c(C(=O)c4ccc(F)cc4)oc4ccccc34)c2c1 | . | -4% | 0%
COc1ccc(OCC(=O)NNc2nc3ccccc3s2)cc1 | 10µM* | -6% | -18%
COc1ccccc1CNC(=O)CCCN1C(=O)CCn2nc(-c3cn(C)c4ccccc34)cc21 | . | 10% | 4%
Cc1ccccc1CS(=O)(=O)Cc1ccc(C(=O)NC2CCCCC2)o1 | 11% | 3% | -29%
Cc1cccc(C(=O)Nc2cccc(C(=O)N/N=C/c3ccccn3)c2)c1 | -39% | -7% | 0%
Cc1ccc(C(=O)C2=C(O)C(=O)N(Cc3ccco3)C2c2cccc(Br)c2)o1 (configuration not stated) | -25% | 4% | 11µM*
NC(=O)c1ccccc1N/C=C/C(=O)c1ccc(Cl)cc1 | -26% | 3% | 0%
Cc1cc(C)c(C(=O)/C=C/c2cccc3ccccc23)c(=O)[nH]1 | -31% | -10% | -14%
COCC(=O)NCc1ccc2c(c1)cc(C)n2C | 7% | -3% | -1%
CCOC(=O)CNS(=O)(=O)c1c(C)noc1C | 1% | ? | 25µM*
COc1ccc2c3c(c(=O)oc2c1)C1O[C@](c2ccsc2)(Cc2cc(C#N)ccc21)O3 | 5µM* | ? | 6.3µM*
CC(=O)c1ccc(NC(=O)CSc2ccsc2[N+](=O)[O-])cc1 | 4.5µM* | -19% | -22%
COc1ccc(-c2cc(C(F)F)n3ncc(C(=O)n4ccnc4C)c3n2)cc1 | -11% | -14% | 89µM*
COc1ccc(CCNC(=O)CN(CCc2ccccc2)S(C)(=O)=O)cc1 | 32% | 1% | 7%
COc1ccc(-c2cc(-c3nnc(COC(=O)CC4CC5CCC4C5)o3)c3ccccc3n2)cc1OC (configuration not stated) | -11% | -5% | -9%
Cc1ccc(S(=O)(=O)NCC(=O)N(CC(=O)NCc2ccco2)C2CCCC2)cc1 | 12% | 10% | -7%
